We go through seven compounds from PubChem BioAssay (NCATS).

Assay [1] addresses Transient receptor potential cation channel subfamily V member 1 (Homo sapiens) (UniProt Q8NER1). As to the kind of experiment: HTS Assay for Compounds that Act as Enhancers of the Vanilloid Receptor 1 (AID 488979). Note: 0% is about no effect. The gist of the method: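 TRPV1-expressing cells loaded with Fluo-8 calcium dye; compounds added and calcium influx read kinetically for 3 min (agonist phase), then capsaicin at EC20 added and read 2 min more for enhancement. Fluorescence ex 480/em 520 nm.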

Assay [2] deals with Thyrotropin receptor (Homo sapiens) (UniProt P16473). The assay can be described thus: qHTS Assay for Antagonists of the Thyroid Stimulating Hormone Receptor (AID 488980). Note: series mostly up to about 58 µM; 0% is about no effect. Put shortly: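 Cells expressing human TSHR (HEK293) are dispensed in HBSS/HEPES containing 70 uM RO 20-1724, compound is added, then TSH at EC80 (4 nM final). Antibody in lysis buffer follows, 30 minutes at room temperature before HTRF detection.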
Chain of Thyrotropin receptor (Homo sapiens) (P16473 whole entry, looked up): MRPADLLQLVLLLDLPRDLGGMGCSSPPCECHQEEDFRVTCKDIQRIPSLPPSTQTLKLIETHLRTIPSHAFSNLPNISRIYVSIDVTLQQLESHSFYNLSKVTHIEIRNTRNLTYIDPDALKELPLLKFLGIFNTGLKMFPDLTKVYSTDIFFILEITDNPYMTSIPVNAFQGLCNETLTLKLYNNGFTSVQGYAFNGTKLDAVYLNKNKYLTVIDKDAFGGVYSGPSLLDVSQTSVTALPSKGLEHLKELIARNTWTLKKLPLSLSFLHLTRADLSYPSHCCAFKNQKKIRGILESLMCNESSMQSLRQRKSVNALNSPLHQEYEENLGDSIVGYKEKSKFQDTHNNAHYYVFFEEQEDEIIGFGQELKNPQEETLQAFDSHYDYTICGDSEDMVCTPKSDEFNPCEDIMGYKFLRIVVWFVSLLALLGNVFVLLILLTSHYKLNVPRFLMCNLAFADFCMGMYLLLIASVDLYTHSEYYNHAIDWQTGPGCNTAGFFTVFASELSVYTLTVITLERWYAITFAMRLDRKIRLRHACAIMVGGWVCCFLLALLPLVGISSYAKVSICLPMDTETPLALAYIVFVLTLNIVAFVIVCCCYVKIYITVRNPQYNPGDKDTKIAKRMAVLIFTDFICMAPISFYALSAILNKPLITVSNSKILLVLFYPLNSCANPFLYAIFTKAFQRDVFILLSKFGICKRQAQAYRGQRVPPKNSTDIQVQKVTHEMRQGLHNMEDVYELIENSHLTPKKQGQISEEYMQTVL

Assay [3] has as its target D(1A) dopamine receptor (Homo sapiens) (UniProt P21728). The assay can be described thus: HTS Assay for Allosteric Agonists of the Human D1 Dopamine Receptor: Primary Screen for Agonists (AID 488981). Note: 0% is about no effect. The gist of the method: (§1)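 Tetracycline-induced HEK293 T-REx cells force-coupled to calcium signalling were incubated overnight at 30 C and dye-loaded at room temperature. Calcium flux over 180 s after compound addition flagged agonists; a further 180 s read after EC20 dopamine flagged potentiators.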

Assay [4] shares this target. As to the kind of experiment: HTS Assay for Allosteric Agonists of the Human D1 Dopamine Receptor: Primary Screen for Potentiators (AID 488982). Note: 0% is about no effect. Put shortly:
as §1

Assay [5] shares this target. As to the kind of experiment: HTS Assay for Allosteric Agonists of the Human D1 Dopamine Receptor: Primary Screen for Antagonists (AID 488983).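 Note: calcium flux response to an EC80 dopamine challenge measured with no-wash dye; % is set by controls: 0 for no effect and ±100 for the full control effect; nearly all actives have a fitted effect of over 65% in size.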 The gist of the method:
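Calcium flux readout, no-wash dye, inducible HEK293 T-REx D1 line (force-coupled). Compound added after 10 s baseline, 180 s kinetic read; then dopamine at EC80, further 180 s read.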

The nature of assay [6]: Validation screen for small molecules that induce genotoxicity in human embryonic kidney (HEK293T) cells expressing luciferase-tagged ELG1 (AID 493106). Note: 0% is about no effect. Put shortly:
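qHTS format; 2,000 HEK293T ELG1-luc cells/well; 23 nL compound via pin tool; 16 hr, 37 °C/5% CO2; ONE-Glo, 30 min RT; luminescence read.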

Assay [7] has as its target ATPase family AAA domain-containing protein 5 (Homo sapiens) (UniProt Q96QE3). As to the kind of experiment: Validation screen for small molecules that inhibit ELG1-dependent DNA repair in human embryonic kidney (HEK293T) cells expressing luciferase-tagged ELG1 (AID 493107).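 Note: cells co-treated with the DNA-damaging agent 5-fluorouridine alongside compound; series mostly up to about 46 µM; % is set by controls: 0 for no effect and ±100 for the full control effect; inhibitors lower the ELG1-luciferase luminescence signal; nearly all actives have a fitted effect of over 70% in size.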 Put shortly:
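ELG1-luciferase HEK293T reporter; 5-fluorouridine + compound/DMSO, 16 hr, 37 °C, 5% CO2; ONE-Glo 30 min RT; luminescence read, qHTS format.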

Assay [8] concerns the target Thyrotropin-releasing hormone receptor (Homo sapiens) (UniProt P34981). As to the kind of experiment: qHTS for Small Molecule Agonists and Allosteric Enhancers of Human TRH Receptor: Validation Screen for Agonists (AID 493127;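 active = calcium activation more than 3 SD above the typical response in the agonist read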;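 note: intracellular calcium rise by fluo-8 fluorescence before TRH EC20 addition; 0% is about no effect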). The conditions noted are these: TRH receptor agonist cell assay; at 2 µM; stronger effect = higher value. The gist of the method: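 Read-out: intracellular calcium release measured kinetically by FDSS (fluo-8, ex 480/em 530 nm), 1 reading/s after a 10-cycle baseline. TRHR cells, 2000/well, cultured 18 h at 33.5C, dye-loaded at room temp. Compound-evoked positive calcium signal flags agonists.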
In general terms: Quantitative high-throughput screening tests each substance at several concentrations.

Assay [9] in a line: Nrf2 qHTS screen for inhibitors: Validation (AID 493153; active = well fitted inhibition curve with a large enough effect in the main read-out, with a control signal flat, not every such curve was filed as active). The conditions noted are these: Potency: luciferase luminescence; viability change: measured here: cytotoxicity max response. The gist of the method: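 Concentration-response test in A549 ARE_Fluc reporter cells (5% FBS OPTI-MEM), compound exposure 18-24 h at 37°C, 5% CO2. Cell viability measured first by CellTiter-Fluor fluorescence; ARE-driven luciferase luminescence then measured as Nrf2 activity.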

A short description of assay [10]: qHTS for Inhibitors of Cell Surface uPA Generation: Validation Assay (AID 493164).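 Note: RAW 264.7 macrophage cells exposed to compound for 18 h; 0% is about no effect.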 The gist of the method:
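Compounds are titrated over seven points (2.45 nM–38.3 uM final) onto pre-plated RAW 264.7 cells and incubated for 18 h. Retained intracellular ATP, measured with ATP-Lite, indicates blocked lethal factor entry.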

Assay [11] deals with Galactokinase (Homo sapiens) (UniProt P51570). As to the kind of experiment: qHTS Validation Assay for Inhibitors of Human Galactokinase (GALK) (AID 493189). Note: 0% is about no effect. The gist of the method:
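Compounds were pin-transferred into ATP buffer, then GALK-galactose mix was added (final 5 nM enzyme, 100 uM galactose, 35 uM ATP). After 1 h at room temperature, remaining ATP was measured luminescently.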

The nature of assay [12]: Validation screen for small molecules that induce DNA re-replication in SW480 colon adenocarcinoma cells (AID 504364). Note: 0% is about no effect. Put shortly: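 Read-out: total Hoechst intensity of nuclei by fluorescence scanning imager; hits raise the fraction of nuclei with elevated DNA content. Cells received compound for 48 hr at 37 C before a 40 min stain.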
For assay [13], the target named is Peptidyl-prolyl cis-trans isomerase NIMA-interacting 1 (Homo sapiens) (UniProt Q13526). The assay can be described thus: qHTS Validation Assay to Find Inhibitors of Pin1 (AID 504536; active = well fitted inhibition curve with a large enough effect in the polarisation, with a control signal flat, not every such curve was filed as active; the % refers to the polarisation;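 note: 0% = full Pin1 enzyme wells and -100% = no-enzyme wells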). The gist of the method:
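Fluorescence polarization competition: compounds (titration) displace HiFluor-488-labeled Pin1-1b peptide from Pin1 (0.3 uM final) in pH 7.5 HEPES buffer with DTT, 10 min at room temperature; %Activity normalized to no-enzyme wells, curves fitted.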

Assay [14] deals with Phosphoglycerate kinase, glycosomal (Trypanosoma brucei brucei) (UniProt P07378). As to the kind of experiment: qHTS Validation Assay to Find Inhibitors of Phosphoglycerate Kinase (AID 504547).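 Note: control wells lack PGK and mark full inhibition.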 Put shortly:
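In TEA buffer (100mM, pH 7.6) containing 5mM MgCl2 and 0.01% Tween-20, the GAPDH-coupled PGK reaction proceeded for 60 minutes at room temperature before a single luminescence reading using Kinase-Glo Plus.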

In assay [15] the target is phosphoglycerate mutase (Leishmania major) (UniProt Q4Q090). As to the kind of experiment: qHTS Validation Assay to Find Inhibitors of Phosphoglycerate Mutase (AID 504548).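 Note: end-point luminescence from Kinase-GloPlus after the PGAM reaction; series mostly up to about 58 µM; % is set by controls: 0 for no effect and ±100 for the full control effect.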 The conditions noted are these: Potency: inhibition qHTS. The gist of the method:
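L. major PGAM (1.25nM final) was added to substrate buffer and pinned compound, incubated 45 minutes at room temperature, then Kinase-GloPlus added; luminescence read after 10 minutes. Buffer: 100 mM TEA pH 7.6, 5 mM MgCl2, 0.01% Tween-20.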

Assay [16] has as its target Ubiquitin carboxyl-terminal hydrolase 1 (Homo sapiens) (UniProt O94782). As to the kind of experiment: Inhibitors of USP1/UAF1: Pilot qHTS (AID 504865).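 Note: rhodamine fluorescence freed from ubiquitin-rhodamine substrate followed over time; top concentration of the series differs between compounds; % is set by controls: 0 for no effect and ±100 for the full control effect; nearly all actives have a fitted effect of over 35% in size.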 The gist of the method:
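Kinetic fluorescence assay: 1nM USP1/UAF1, 15 min compound preincubation, then 150nM Ub-Rho; 480/540 nm.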

A short description of assay [17]: qHTS for Inhibitors of ATXN expression: Validation of Cytotoxic Assay (AID 588349). Note: % is set by controls: 0 for no effect and ±100 for the full control effect. The gist of the method: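 Cytotoxicity counter-screen: HEK293 cells exposed to compound titrations, 72 hr, 37 degrees C. Read-out is intracellular ATP (CellTiter Glo luminescence) as a viability measure.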
Assay [18] can be described thus: qHTS for Inhibitors of ATXN expression: Validation (AID 588378). Note: series mostly up to about 57 µM; % is set by controls: 0 for no effect and ±100 for the full control effect; nearly all actives have a fitted effect of over 75% in size. The gist of the method:
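Validation of ATXN2 expression inhibitors uses a cell-based luciferase fusion reporter in HEK293 cells, with 24 h compound exposure and paired viability (fluorescence) and reporter (luminescence) end-point reads.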

Each structure is given as a SMILES string. Records with an inconclusive call do not appear. Calls of active or inactive are those of the source. Unless noted, calls come from the whole dose curve; as a rule, active = well fitted curve in the direction sought with a large enough effect; inconclusive = small, poorly fitted or top-dose-only effect, or another doubt; inactive = no such curve, though single readings can be large; an effect the other way counts as inactive or inconclusive.

Chain of ATPase family AAA domain-containing protein 5 (Homo sapiens) (Q96QE3 whole entry, looked up, the tested form may be a part): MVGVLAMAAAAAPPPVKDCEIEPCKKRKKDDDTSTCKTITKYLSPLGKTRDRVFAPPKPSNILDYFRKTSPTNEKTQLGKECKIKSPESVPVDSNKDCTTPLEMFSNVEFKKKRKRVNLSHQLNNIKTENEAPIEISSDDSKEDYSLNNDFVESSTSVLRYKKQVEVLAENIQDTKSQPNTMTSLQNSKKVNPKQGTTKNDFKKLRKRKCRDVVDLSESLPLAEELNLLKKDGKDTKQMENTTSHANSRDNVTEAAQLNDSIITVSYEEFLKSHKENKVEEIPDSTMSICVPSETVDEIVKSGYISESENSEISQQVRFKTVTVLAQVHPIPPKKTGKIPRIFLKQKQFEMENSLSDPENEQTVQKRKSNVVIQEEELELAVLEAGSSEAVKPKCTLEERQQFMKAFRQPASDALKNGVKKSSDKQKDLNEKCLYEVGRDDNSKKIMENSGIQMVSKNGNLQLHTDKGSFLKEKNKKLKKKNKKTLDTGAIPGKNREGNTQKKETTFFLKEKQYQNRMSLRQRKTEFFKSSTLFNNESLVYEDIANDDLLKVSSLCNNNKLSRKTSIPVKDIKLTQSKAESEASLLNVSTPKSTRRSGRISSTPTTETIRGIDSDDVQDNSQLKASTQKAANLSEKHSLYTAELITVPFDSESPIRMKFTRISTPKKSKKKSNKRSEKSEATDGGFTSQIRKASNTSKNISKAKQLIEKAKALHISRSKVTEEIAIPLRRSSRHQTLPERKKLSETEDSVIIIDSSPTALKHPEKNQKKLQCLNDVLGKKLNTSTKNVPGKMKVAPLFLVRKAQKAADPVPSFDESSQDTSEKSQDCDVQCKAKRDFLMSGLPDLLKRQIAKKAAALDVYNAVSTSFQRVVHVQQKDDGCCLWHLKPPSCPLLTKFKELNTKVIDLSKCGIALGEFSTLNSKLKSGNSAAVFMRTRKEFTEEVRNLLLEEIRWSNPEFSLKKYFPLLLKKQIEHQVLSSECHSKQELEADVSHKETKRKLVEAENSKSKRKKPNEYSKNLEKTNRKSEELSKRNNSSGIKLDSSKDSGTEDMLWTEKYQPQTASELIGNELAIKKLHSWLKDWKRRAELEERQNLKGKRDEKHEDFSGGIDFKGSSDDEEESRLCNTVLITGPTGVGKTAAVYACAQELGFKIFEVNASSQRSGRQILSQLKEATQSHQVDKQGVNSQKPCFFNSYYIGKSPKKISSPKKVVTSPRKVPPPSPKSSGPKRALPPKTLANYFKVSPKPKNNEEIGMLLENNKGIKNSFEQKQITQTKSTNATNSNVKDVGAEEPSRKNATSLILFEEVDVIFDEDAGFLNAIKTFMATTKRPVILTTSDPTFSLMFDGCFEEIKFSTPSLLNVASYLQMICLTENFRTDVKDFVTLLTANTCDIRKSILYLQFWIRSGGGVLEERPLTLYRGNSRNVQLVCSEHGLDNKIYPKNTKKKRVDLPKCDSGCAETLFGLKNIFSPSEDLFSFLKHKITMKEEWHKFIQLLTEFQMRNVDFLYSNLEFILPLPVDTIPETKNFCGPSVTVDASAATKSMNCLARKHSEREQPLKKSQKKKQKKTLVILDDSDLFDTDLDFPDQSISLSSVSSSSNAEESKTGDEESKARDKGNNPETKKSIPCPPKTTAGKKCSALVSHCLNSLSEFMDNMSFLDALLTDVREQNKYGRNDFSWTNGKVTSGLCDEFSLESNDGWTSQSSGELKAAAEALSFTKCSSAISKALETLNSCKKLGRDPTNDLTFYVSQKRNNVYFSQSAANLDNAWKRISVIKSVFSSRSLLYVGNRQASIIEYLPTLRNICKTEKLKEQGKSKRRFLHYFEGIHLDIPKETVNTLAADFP
Chain of Galactokinase (Homo sapiens) (P51570 whole entry, looked up): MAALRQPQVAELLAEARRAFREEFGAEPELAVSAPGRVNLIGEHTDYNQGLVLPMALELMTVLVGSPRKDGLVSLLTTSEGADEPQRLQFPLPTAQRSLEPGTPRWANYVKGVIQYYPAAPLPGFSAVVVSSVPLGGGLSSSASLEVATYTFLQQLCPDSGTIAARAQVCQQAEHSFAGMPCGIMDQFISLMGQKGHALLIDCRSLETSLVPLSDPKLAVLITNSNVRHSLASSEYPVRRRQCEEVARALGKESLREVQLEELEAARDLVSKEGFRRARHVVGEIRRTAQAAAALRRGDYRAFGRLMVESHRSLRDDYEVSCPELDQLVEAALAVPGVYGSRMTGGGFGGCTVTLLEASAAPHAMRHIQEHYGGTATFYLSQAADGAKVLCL
Chain of Ubiquitin carboxyl-terminal hydrolase 1 (Homo sapiens) (O94782 whole entry, looked up): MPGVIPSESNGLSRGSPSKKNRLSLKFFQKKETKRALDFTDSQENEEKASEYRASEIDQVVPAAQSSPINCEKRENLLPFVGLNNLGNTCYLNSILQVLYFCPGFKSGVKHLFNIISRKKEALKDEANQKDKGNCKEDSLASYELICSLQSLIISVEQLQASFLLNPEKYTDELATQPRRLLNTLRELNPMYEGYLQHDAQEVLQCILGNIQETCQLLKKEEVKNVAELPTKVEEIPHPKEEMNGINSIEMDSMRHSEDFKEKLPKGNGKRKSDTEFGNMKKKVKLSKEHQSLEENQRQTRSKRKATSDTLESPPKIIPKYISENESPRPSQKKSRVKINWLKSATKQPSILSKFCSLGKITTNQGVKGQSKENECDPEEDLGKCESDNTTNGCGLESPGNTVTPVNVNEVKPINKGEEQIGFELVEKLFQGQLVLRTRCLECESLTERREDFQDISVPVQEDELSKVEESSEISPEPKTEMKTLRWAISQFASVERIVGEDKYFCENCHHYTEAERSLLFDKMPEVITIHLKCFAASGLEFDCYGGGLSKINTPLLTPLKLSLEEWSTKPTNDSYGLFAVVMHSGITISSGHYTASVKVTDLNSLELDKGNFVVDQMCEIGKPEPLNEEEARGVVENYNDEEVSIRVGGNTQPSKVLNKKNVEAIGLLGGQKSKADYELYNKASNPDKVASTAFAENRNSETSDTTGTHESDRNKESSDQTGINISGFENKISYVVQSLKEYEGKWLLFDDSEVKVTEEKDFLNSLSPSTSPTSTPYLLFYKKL
Chain of Thyrotropin-releasing hormone receptor (Homo sapiens) (P34981 whole entry, looked up): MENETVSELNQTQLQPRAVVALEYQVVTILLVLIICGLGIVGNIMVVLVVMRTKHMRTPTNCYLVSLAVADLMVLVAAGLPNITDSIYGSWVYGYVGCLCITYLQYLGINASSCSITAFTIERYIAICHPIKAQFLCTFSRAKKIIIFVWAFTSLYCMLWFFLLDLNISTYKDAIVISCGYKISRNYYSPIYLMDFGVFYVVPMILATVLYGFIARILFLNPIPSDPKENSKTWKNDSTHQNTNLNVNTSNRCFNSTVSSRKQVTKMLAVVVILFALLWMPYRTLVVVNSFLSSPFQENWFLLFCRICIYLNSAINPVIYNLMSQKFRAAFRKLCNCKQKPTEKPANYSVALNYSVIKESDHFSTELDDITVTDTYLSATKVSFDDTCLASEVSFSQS
Chain of Transient receptor potential cation channel subfamily V member 1 (Homo sapiens) (Q8NER1 whole entry, looked up): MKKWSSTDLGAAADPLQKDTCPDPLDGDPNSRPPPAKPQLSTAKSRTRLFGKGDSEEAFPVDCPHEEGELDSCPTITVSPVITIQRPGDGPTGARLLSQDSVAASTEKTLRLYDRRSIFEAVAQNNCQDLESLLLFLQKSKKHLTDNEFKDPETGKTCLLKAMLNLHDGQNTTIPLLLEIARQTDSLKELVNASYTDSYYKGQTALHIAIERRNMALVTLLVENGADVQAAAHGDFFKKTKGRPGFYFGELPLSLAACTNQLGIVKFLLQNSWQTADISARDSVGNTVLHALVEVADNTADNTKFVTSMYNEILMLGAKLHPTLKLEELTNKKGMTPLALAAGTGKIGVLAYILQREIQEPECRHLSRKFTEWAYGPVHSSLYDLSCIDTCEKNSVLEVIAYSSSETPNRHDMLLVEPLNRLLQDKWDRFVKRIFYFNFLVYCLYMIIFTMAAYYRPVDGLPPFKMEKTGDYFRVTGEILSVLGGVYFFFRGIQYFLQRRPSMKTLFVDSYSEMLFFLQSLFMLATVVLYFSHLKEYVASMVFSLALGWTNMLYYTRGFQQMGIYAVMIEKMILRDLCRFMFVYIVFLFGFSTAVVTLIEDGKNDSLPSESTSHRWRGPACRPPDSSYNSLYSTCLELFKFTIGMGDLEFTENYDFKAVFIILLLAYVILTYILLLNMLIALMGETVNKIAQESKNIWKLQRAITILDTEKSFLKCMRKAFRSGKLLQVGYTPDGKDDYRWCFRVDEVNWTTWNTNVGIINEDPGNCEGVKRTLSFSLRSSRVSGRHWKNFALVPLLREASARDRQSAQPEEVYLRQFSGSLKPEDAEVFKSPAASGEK

Take `COc1ccccc1N1CCN(CCCNc2c(C)c(=O)n(C)c(=O)n2C)CC1`: the result in assay [1], in [2] and in assay [10] was inactive. Further, the Potency result in assay [3], in assay [4], in assay [5], in assay [6], in assay [7] and in assay [9] was “inactive” in each case. The Potency entry in [11], in assay [12], in assay [13], in [14], in assay [15] and in assay [16] was “inactive” throughout. Also, the Potency entry in [17] and in assay [18] was “inactive” in each case. The activation in [8] was 0.0625% (inactive). In addition, the viability change in [9] amounted to 3.58%.
Turning to `NCCS(=O)O`, the outcome in assay [1], in [2] and in assay [10] was inactive. Further, the Potency result in assay [3], in assay [4], in [5], in assay [6], in [7] and in [9] was “inactive” throughout. In addition, the Potency entry in [11], in assay [12], in assay [13], in [14], in assay [15] and in [16] was “inactive” in each case. In addition, the Potency entry in assay [17] and in assay [18] was “inactive” throughout. Also, the activation in [8] was 1.19% (inactive). Further, the viability change in assay [9] was determined as 6.69%.
Turning to `C=C(C)C1CC=C(C(=O)O)CC1` (configuration not stated), the result in [1], in [2] and in assay [10] was inactive. Also, the Potency result in [3], in [4], in assay [5], in [6], in [7] and in [9] was “inactive” in each case. The Potency entry in assay [11], in assay [12], in [13], in assay [14], in assay [15] and in assay [17] was “inactive” in each case. In addition, the Potency entry in assay [18] was “inactive”. The activation in assay [8] was 1.12% (inactive). Further, in assay [9], the viability change worked out at 1.77%.
On to `O=[N+]([O-])c1cccc2cn[nH]c12`, for which the outcome in assay [1], in assay [2] and in [10] was inactive. Also, the Potency entry in assay [3], in assay [4], in assay [5], in [6], in assay [7] and in [9] was “inactive” in each case. Further, the Potency entry in assay [11], in [12], in assay [13], in [14], in assay [15] and in assay [16] was “inactive” each time. Besides, the Potency entry in assay [17] and in assay [18] was “inactive” in each case. For the same compound, the activation in assay [8] was 0.5% (inactive). The viability change in assay [9] was -18.2%.
For the compound `Nn1nnc2ccccc21`, the outcome in assay [1], in assay [2] and in assay [10] was inactive. The Potency entry in assay [3], in [4], in assay [5], in assay [6], in assay [7] and in [9] was “inactive” throughout. Besides, the Potency result in assay [11], in assay [12], in assay [13], in assay [14], in assay [15] and in assay [16] was “inactive” in each case. The Potency entry in assay [17] and in assay [18] was “inactive” in each case. For the same compound, the activation in assay [8] is 1.12% (inactive). Further, the viability change in assay [9] is -0.567%.
Take `CCOC(=O)C12CC1/C(=N/O)c1ccccc1O2` (configuration not stated): the result in assay [1], in [2] and in assay [10] was inactive. The Potency result in assay [3], in assay [4], in assay [5], in [6], in assay [7] and in assay [9] was “inactive” in each case. Besides, the Potency result in assay [11], in assay [12], in assay [13], in assay [14], in assay [15] and in assay [16] was “inactive” in each case. Also, the Potency entry in [17] and in assay [18] was “inactive” in each case. The activation in [8] is -3.94% (inactive). The viability change in [9] worked out at 1.91%.
For `COC(=O)C(C)(N)Cc1ccc(O)cc1` (configuration not stated), the result in assay [1], in assay [2] and in assay [10] was inactive. The Potency entry in assay [3], in assay [4], in assay [5], in assay [6], in [7] and in assay [9] was “inactive” each time. Also, the Potency result in assay [11], in assay [12], in assay [13], in assay [14], in assay [15] and in [16] was “inactive” throughout. Also, the Potency entry in assay [17] and in assay [18] was “inactive” throughout. Also, the activation in [8] is 0.125% (inactive). In addition, the viability change in assay [9] was -3.06%.
